For some assays here: Entries with a potency or affinity are not part of this list.
Experiments:
Design in all cases: scale not given: direction of the effect not stated beside the values
[1] = target: Protein translocase subunit SecA (Escherichia coli (strain K12)) (UniProt P10408); assay: Assay to Identify E. coli SecA ATPase Inhibitors; assay type: functional; details: 30 µM
[2] = target: T1, Ubiquitin-activating enzyme e1, putative (Leishmania donovani (strain BPK282A1)) (UniProt E9BSI1); assay: Leishmania donovani Ubiquitin Activating Enzyme (LdE1); assay type: functional; details: 30 µM
T1 sequence (whole entry): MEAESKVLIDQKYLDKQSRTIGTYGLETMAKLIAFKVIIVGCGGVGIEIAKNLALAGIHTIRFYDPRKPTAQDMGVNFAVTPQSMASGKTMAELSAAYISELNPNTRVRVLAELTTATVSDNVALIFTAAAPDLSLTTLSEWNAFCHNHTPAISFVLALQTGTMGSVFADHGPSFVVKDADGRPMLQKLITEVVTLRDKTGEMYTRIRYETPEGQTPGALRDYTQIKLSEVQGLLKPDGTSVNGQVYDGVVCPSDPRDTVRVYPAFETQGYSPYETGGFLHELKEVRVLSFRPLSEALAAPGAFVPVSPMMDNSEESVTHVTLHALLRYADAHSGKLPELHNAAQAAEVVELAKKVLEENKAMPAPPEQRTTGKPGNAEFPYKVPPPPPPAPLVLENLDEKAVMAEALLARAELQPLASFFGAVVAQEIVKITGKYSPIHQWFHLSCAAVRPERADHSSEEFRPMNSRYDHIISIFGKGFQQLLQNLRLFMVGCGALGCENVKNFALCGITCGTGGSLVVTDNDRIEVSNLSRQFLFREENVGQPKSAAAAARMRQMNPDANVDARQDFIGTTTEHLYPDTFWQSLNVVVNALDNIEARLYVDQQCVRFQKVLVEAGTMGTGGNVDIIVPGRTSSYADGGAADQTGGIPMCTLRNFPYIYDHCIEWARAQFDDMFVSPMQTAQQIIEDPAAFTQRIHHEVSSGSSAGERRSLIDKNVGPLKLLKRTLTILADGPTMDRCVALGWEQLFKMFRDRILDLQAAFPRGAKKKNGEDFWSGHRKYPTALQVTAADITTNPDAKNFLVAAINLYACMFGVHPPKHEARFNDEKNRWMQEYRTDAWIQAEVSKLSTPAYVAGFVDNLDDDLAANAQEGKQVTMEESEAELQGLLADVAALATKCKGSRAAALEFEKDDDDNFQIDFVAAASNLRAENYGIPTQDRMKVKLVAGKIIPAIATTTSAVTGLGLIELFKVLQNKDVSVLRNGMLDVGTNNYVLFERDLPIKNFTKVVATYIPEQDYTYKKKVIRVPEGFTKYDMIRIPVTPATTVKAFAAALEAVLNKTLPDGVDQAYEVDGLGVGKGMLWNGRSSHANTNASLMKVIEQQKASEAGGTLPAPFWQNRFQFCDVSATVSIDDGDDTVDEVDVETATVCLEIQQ

[3] = target: Sialic acid-binding Ig-like lectin 9 (Homo sapiens) (UniProt Q9Y336); assay: Hs-Siglec9 ALPHAscreen SOP 20170721; details: 10 µM
Chain of Sialic acid-binding Ig-like lectin 9 (Homo sapiens) (Q9Y336 whole entry): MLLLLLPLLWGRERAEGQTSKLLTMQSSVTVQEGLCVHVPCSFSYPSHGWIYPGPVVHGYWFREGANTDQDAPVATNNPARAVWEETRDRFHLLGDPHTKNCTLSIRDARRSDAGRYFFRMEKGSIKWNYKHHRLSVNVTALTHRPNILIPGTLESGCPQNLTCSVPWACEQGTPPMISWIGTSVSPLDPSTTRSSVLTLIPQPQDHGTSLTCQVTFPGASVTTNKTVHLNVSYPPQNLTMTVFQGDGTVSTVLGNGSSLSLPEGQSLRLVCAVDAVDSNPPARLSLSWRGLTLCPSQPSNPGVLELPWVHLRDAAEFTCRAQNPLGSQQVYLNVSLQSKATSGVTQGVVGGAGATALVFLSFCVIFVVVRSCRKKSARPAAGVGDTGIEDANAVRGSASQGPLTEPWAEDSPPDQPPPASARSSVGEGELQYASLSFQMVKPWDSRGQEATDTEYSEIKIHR

[4] = tested on: Trypanosoma cruzi; assay: Trypanosoma cruzi phosphomannomutase and mannose-1-phosphate guanylyltransferase assay; assay type: functional; details: 10 µM
[5] = target: T2, Arginase-2, mitochondrial (Homo sapiens) (UniProt P78540); assay: in vitro enzyme assay to detect the production of urea directly proportional to the activity of Arginase II; assay type: functional; details: 33.3 µM; also: in the data most compounds retested in dose-response had high values
T2 sequence (whole entry): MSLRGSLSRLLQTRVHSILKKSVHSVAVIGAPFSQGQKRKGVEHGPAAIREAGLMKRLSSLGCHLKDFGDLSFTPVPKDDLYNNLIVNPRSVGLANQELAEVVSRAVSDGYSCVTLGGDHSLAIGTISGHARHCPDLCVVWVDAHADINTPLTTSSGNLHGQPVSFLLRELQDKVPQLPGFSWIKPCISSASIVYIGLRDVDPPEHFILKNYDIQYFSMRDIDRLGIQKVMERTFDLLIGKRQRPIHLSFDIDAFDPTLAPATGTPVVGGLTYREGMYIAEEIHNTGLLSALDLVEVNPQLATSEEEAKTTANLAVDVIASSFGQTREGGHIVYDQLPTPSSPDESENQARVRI

[6] = target: T3, Proteasome subunit beta (Trypanosoma cruzi) (UniProt O96673); assay: Trypanosoma cruzi proteasome chymotrypsin-like activity (TcProtChymo) assay.; also: in the data most compounds retested in dose-response had high values; assay type: functional; details: 9.37 µM
T3 sequence (whole entry): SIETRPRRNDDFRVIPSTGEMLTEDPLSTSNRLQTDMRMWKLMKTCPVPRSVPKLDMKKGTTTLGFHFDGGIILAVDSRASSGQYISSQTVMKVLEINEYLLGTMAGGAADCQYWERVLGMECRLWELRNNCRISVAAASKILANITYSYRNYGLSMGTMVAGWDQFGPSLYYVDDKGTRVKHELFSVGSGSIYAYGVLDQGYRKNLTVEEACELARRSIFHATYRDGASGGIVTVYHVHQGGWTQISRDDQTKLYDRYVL

[7] = species on record: Homo sapiens; assay: To identify inhibition of the IFN signalling (Jak-Stat) pathway via expression of an eGFP reporter gene under the control of an IFN-stimulated response element (ISRE) containing MxA promoter.; assay type: functional; details: 30 µM
[8] = target: T4, Tyrosyl-tRNA synthetase, putative (Trypanosoma cruzi (strain CL Brener)) (UniProt Q4DSP6); assay: Trypanosoma cruzi tyrosyl tRNA synthetase (TcYRS) _High Tyrosine SOP; assay type: functional; details: 30 µM; also: in the data most compounds retested in dose-response had high values
T4 sequence (whole entry): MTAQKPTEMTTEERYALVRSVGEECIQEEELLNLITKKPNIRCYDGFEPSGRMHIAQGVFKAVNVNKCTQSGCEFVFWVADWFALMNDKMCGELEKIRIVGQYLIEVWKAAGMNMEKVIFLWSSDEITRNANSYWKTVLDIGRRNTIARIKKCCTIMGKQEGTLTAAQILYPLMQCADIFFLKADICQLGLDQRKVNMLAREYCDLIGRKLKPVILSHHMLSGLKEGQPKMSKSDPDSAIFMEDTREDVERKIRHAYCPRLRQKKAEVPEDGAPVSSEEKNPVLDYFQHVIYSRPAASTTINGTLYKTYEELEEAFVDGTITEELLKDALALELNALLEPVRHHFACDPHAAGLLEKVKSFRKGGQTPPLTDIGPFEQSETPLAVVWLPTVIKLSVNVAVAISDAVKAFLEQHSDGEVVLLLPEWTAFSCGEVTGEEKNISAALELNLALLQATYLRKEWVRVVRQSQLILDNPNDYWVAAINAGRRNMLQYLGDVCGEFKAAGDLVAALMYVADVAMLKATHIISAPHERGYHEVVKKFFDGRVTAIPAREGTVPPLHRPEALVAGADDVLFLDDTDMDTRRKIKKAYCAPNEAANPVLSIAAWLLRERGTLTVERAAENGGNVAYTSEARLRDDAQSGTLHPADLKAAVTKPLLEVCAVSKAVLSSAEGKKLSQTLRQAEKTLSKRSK

[9] = target: T4, Tyrosyl-tRNA synthetase, putative (Trypanosoma cruzi (strain CL Brener)); assay: Trypanosoma cruzi tyrosyl tRNA synthetase (TcYRS) SOP; assay type: functional; details: 30 µM
[10] = target: Chromo domain-containing protein 1 (Saccharomyces cerevisiae (strain ATCC 204508 / S288c) (Baker's yeast)) (UniProt P32657); assay: ScCHD-1 Enzyme Inhibition Assay; assay type: functional; details: 30 µM; also: in the data most compounds retested in dose-response had high values
Chain of Chromo domain-containing protein 1 (Saccharomyces cerevisiae (strain ATCC 204508 / S288c) (Baker's yeast)) (P32657 whole entry, the tested form may be a part): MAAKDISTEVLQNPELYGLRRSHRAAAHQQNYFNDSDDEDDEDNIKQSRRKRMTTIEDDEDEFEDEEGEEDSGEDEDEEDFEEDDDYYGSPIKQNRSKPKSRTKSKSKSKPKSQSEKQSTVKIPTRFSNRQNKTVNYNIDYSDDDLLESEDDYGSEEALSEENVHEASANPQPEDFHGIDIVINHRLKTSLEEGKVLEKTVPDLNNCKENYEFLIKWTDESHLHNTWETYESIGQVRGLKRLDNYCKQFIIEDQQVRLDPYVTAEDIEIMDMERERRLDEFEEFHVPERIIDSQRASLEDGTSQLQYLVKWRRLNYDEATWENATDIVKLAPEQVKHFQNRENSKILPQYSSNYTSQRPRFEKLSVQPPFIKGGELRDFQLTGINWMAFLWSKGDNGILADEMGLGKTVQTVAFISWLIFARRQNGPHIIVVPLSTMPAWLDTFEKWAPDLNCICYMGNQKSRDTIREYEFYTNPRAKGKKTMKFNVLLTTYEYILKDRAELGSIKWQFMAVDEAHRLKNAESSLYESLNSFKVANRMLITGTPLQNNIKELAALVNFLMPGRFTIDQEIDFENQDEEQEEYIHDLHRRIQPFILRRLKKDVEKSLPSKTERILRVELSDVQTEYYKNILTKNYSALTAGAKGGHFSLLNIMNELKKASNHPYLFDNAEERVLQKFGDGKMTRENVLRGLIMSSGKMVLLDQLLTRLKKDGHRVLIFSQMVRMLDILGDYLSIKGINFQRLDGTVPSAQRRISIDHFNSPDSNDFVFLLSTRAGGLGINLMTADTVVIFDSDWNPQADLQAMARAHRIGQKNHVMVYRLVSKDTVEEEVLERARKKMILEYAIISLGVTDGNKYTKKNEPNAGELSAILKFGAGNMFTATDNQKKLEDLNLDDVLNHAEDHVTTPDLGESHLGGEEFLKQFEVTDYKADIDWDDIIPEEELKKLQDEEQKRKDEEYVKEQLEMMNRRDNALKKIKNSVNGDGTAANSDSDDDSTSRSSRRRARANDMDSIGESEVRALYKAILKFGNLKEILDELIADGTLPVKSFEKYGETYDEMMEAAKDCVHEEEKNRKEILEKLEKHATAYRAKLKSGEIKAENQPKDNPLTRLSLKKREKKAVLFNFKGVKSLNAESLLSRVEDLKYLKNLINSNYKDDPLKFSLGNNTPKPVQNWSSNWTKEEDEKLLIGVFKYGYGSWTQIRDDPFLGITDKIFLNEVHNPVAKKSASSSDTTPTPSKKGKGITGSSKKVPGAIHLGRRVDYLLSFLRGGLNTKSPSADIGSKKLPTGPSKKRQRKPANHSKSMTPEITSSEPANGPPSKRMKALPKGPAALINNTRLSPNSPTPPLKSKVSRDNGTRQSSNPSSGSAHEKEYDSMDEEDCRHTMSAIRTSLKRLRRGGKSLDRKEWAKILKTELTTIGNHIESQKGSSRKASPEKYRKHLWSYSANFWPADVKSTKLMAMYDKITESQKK

Chain of Protein translocase subunit SecA (Escherichia coli (strain K12)) (P10408 whole entry): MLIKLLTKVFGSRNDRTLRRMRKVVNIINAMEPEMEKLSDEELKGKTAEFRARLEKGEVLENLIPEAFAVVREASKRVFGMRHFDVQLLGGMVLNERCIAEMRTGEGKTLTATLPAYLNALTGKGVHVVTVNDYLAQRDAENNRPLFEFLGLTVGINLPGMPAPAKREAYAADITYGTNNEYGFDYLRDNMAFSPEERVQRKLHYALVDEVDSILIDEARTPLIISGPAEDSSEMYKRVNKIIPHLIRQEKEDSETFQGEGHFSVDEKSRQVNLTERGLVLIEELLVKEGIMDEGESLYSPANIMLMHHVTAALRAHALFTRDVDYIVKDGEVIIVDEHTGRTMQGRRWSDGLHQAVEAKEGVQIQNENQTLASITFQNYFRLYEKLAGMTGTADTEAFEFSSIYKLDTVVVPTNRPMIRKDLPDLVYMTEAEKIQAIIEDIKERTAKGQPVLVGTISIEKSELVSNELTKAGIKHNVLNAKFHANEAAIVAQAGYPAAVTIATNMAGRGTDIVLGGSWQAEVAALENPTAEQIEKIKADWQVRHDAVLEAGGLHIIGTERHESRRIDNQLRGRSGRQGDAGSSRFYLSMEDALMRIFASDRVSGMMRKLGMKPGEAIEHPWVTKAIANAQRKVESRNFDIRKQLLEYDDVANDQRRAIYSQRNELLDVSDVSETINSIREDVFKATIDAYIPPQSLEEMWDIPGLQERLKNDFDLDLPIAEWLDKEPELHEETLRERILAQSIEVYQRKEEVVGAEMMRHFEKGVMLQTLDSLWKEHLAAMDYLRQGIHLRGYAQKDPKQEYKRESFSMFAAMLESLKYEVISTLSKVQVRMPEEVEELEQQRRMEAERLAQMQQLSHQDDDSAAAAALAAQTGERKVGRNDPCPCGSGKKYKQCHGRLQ

Row | Compound | Percent Effect [1] | Percent Effect [2] | Percent Effect [3] | Percent Effect [4] | Percent Effect [5] | Percent Effect [6] | Percent Effect [7] | Percent Effect [8] | Percent Effect [9] | Percent Effect [10]
1 | c1ccc(-n2ncc(CNC3CCc4ncnn4C3)n2)cc1 (stereo not given) | -1.79% | 10.3% | 0.298% | 1.03% | 4.51% | 3.16% | 10% | 1.44% | 8.43% | 1.52%
2 | Cc1nc(CNC(=O)NCC(O)c2ccc(F)cc2F)cs1 (stereo not given) | 0.239% | 13.3% | -2.61% | -4.62% | 2.22% | 9.75% | -4.09% | 8.95% | 15.4% | -9.8%
3 | CCO[C@H]1CO[C@@]2(CCCN(S(=O)(=O)c3ccccc3)C2)C1 | -1.1% | 24.7% | -3.22% | -3.02% | 11.3% | 17.7% | 10.2% | 2.63% | 0% | 6.62%
4 | OC(COc1ccccc1)CN1CCc2c(ncn2C2CC2)C1 (stereo not given) | -6.24% | 8% | 5.27% | -6.02% | -1.77% | 3.65% | 15.6% | 5.79% | 7.69% | -12.1%
5 | CC(C(=O)N1CCCC1)N1CCC(c2nccn2CC2CCC2)CC1 (stereo not given) | -7.94% | 0% | -0.943% | -1.07% | 0.35% | 1.71% | 1.41% | 9.04% | 12.2% | 2.51%
6 | c1ccc(CCNC2CCc3ncnn3C2)nc1 (stereo not given) | -0.356% | 18.2% | -2.1% | -0.373% | -1.84% | 11.8% | 8.49% | 11.8% | 23.5% | -9.93%
7 | CCC1=N[C@@]2(CC[C@@H]3CN(C(=O)NCc4ccccc4)C[C@@H]32)C(=O)N1C | -5.59% | -6.49% | -0.715% | -3.02% | -2.02% | 5.21% | 6.81% | 1.58% | -10.3% | 0.585%
8 | Cc1cnn(CC2CCN(CC(O)COc3ccc(F)cc3)CC2)c1 (stereo not given) | -5.77% | 2.6% | -3.53% | -1.87% | -5.94% | 4.21% | 9.11% | 0.98% | 0% | -2.59%
9 | CCC1c2ccsc2CCN1C(=O)NCc1ccccn1 (stereo not given) | -3.49% | 20.5% | -10.3% | 4.6% | 4.1% | 10.2% | 10.8% | 5.26% | 22.9% | -7.76%
10 | CC(O)CN1CCC(CNCc2ccccc2OC(F)(F)F)CC1 (stereo not given) | -4.07% | 10.3% | -7.91% | 7.98% | -1.64% | 9.81% | 2.5% | 0.478% | 10.8% | -0.0569%
11 | COc1ncccc1NC(=O)c1cccc(C)n1 | 3.56% | 15.4% | -4.18% | 1.41% | 2.05% | 4.18% | 7.05% | 9.09% | 25.3% | -8.29%
12 | CCC1CN(C(=O)c2ccc(Cl)cc2O)CCN1C(C)C (stereo not given) | -4.41% | 2.7% | 8.13% | 6.5% | 11.5% | 6.34% | 12.9% | 4.79% | 9.76% | -3.73%
13 | Cc1ncccc1O[C@H]1CCN(C(=O)Cc2cccs2)CC[C@@H]1O | -5.37% | 17.3% | 6.84% | 1.18% | -0.443% | 10.8% | 7.57% | 6.35% | 15% | -22.2%
14 | CN(C)C(=O)[C@@H]1C[C@@H]2CCN(Cc3ccc4c(c3)OCO4)C[C@@H]2O1 | -2.52% | -1.3% | -0.448% | -1.07% | -2.83% | 6.62% | -0.537% | -2.63% | -2.56% | -0.196%

Reference: ChEMBL document CHEMBL3988442, “University of Dundee, Small-Polar-MMV Screening Library” (2021)
